Measured values taken from PubChem BioAssay (NCI).
“And” between values parts separate entries of the source, which are not always exact repeats. Equal entries are not always repeated. Compounds without any hit were thinned out: in the full panel of roughly 83,000, 20% have a hit.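 Single-concentration screen, 48 h exposure, 96-well plates. Endpoint: percent growth. Below 10 = active.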 A number with no mark means an inactive call. The source made the active and inactive calls.

System: MDA-MB-468 breast
Assay: NCI-60 one-dose screen, 48 h (100 = growth as untreated, 0 = no growth, -100 = all killed)
Settings: 10 µM unless noted

SMILES	growth
Cc1ccccc1NC(=O)Cc1csc2[n+]1C(=O)/C(=C/c1ccc([N+](=O)[O-])cc1)S2	116%
CCOC(=O)C(=Cc1ccc(-c2ccccc2)cc1)C(=O)OCC	53%
O=C1C(=O)c2c(nc3ccc(Br)cn23)-c2ccccc21	-58% (active)
COc1ccc(-c2nn(-c3cccc(NC(=O)c4cc(C(F)(F)F)cc(C(F)(F)F)c4)c3)cc2-c2ccncc2)cc1Cl	61.4%
CCN(CC)CCCC(C)N/C(=C1\C(=O)NC(=O)\C1=C(/NC(C)CCCN(CC)CC)c1cccc(OC)c1)c1cccc(OC)c1 (stereo not given)	-42.6% (active)
CC(=O)N(CC(O)CO)c1c(I)c(C(=O)NCCO)c(I)c(C(=O)NCC(O)CO)c1I (stereo not given)	110%
COc1c(N2CC3CCCNC3C2)c(F)cc2c(=O)c(C(=O)N/N=C/c3ccc(Br)cc3)cn(C3CC3)c12 (stereo not given)	97%
CSc1nc2c(c(=O)n1C)C(c1ccccc1)C1=C(N2)/C(=C/c2ccccc2)CCC1 (stereo not given)	34.7%
CN(C)C(=O)OCc1ccc2c(Cl)cc(Cl)c(O)c2n1	27%
COc1ccccc1/C=C/C(=O)/C=C/c1ccccc1OC	-61.8% (active) and -11.8% (active)
O=C(O)CCCN1C(=O)CSC1=S	99.3%
Cc1cc(O)ccc1C1=NN(c2ccc(S(C)(=O)=O)cc2)C(=O)CC1	103%
COc1ccc(C=C2c3ccccc3-c3ccccc32)cc1	41.3%
C=C(C)[C@@H]1CC[C@]2(C(=O)N[C@H](CO)Cc3ccccc3)CC[C@]3(C)[C@H](CC[C@@H]4[C@@]5(C)CCCNC(C)(C)[C@@H]5CC[C@]43C)[C@@H]12	-90.5% (active)
CN1CCN(c2nc(NCCNc3ccnc4cc(Cl)ccc34)c3ccccc3n2)CC1	-51.6% (active)
CCCCN1C(=O)/C(=c2\sc3n(c2=O)C2C(NN=3)N(CC)C(=O)N2CC)c2ccccc21 (stereo not given)	1.69% (active)
COc1ccc2c(c1)c(CC(=O)[Se]CC(=O)O)c(C)n2C(=O)c1ccc(Cl)cc1	86.9%
Oc1ccc(CSc2nnc(-c3ccc(Oc4ccccc4)cc3)o2)c2cccnc12	30.7%
CN(C)c1ccc2c(c1)/C(=N/O)c1ccccc1-2	76.9%
CCN1C(=O)N(CC)C2C1N=C(SC)N2/N=C/C=C/c1ccccc1OC (stereo not given)	1.3% (active)

SMILES	growth
COC1/C=C/OC2(C)Oc3c(C)c(O)c4c(O)c(c(C=NOC(c5ccccc5)c5ccccc5)c(O)c4c3C2=O)NC(=O)/C(C)=C/C=C/C(C)C(O)C(C)C(O)C(C)C(OC(C)=O)C1C (stereo not given)	3.6% (active)
Cn1ccnc1C(=O)/C=C/c1ccc(C(=O)Nc2ccccc2O)cc1	-3.85% (active)
Cc1cc(N2CCCCC2)nc(NC2CCCC(Nc3ccnc4cc(Cl)ccc34)C2)n1 (stereo not given)	-77.6% (active)
CCOC(=O)CC(C)=N	92.8%
COc1ccc(/C=C/C(=O)Nc2ncnc3nc[nH]c23)cc1	95.3%
COC(=O)c1c2c(c[n+]([O-])c1C)C(=O)C(NCc1ccccc1)=CC2=O	-57.7% (active)
C/C(=N\NC(=O)Cn1c(-c2ccc(S(C)(=O)=O)cc2)nc2ccccc21)c1ccc(Cl)cc1	98.3%
COc1ccc2c(c1)C(c1cc(OC)c3c(c1)OCO3)C1=C(COC1=O)N2 (stereo not given)	-14.4% (active)
CN(C)CCCN1c2ccccc2CCc2ccc(Cl)cc21	-21.6% (active)
CCCCCCCCCCCCNC(=O)[C@H]1CSC(c2cc3ccccc3s2)N1 (stereo not given in full)	-57.9% (active)
Cc1ccc2nc3[nH]c(=O)[nH]c(=O)c3c(N)c2c1	88.3%
COc1cccc(-c2nnc(N)o2)c1	90.3%
NCCSSC/C=C\CSSCCN	94.6%
COC(=O)c1c2c(c(C)[n+]([O-])c1C)C(=O)C=C(NCc1ccc(F)c(F)c1)C2=O	-78.4% (active)
O=C1CCc2c(sc3[nH]c(=S)n(-c4cc(C(F)(F)F)cc(C(F)(F)F)c4)c(=O)c23)C1	-14.2% (active)
CCCCCSc1ccc2nc(NC(=O)OCCC)sc2c1	9.55% (active)
CCN(CC)CC[n+]1cc2cc(OC)c(OC)cc2c2ccc3cc4c(cc3c21)OCO4	-27% (active)
C=C(CN1CC=CCC1)[C@@H]1CC[C@]2(COC(C)=O)CC[C@]3(C)[C@H](CC[C@@H]4[C@@]5(C)CC[C@H](O)C(C)(C)[C@@H]5CC[C@]43C)[C@@H]12	95%
NC(=O)C1(Nc2ccc(Br)cc2)CCCC1	101%
Clc1ccc2c(NCCCN3CCN(c4nc(N5CCOCC5)nc5ccccc45)CC3)ccnc2c1	-74.3% (active)
